Compounds without any hit were thinned out: in the full panel of roughly 83,000, 20% have a hit.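 In brief: 96-well plates, 48 h treatment, single concentration, percent growth endpoint.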 Calls of active or inactive are those of the source. Rule for the calls: active = growth percent below 10; inactive = the rest.

The record followed here is PubChem BioAssay (NCI).

For this assay, the system named is RXF 393 renal. Kind of assay: NCI-60 one-dose screen, 48 h (100 = growth as untreated, 0 = no growth, -100 = all killed). The following applies: 10 µM unless noted.
Take `C=C(C)[C@@H]1CC[C@]2(C(=O)OC)CC[C@]3(C)[C@H](CC[C@@H]4[C@@]5(C)C/C(=C/c6cccc(I)c6)C(=O)C(C)(C)[C@@H]5CC[C@]43C)[C@@H]12`: the growth is 88.1% (inactive). With `N#Cc1c(-c2ccc(Cl)cc2)nc(NN=Cc2ccco2)nc1N1CCOCC1`, the growth is 52.2% (inactive). For `C=CC(=O)Nc1cccc(Nc2nc(SC)nc(-c3cccc([N+](=O)[O-])c3)c2C#N)c1`, the growth is 18.5% (inactive).

Take `COc1ccc(/C=C/C(=O)c2ccc(O)c(CN3CCN(c4cc5c(cc4F)c(=O)c(C(=O)O)cn5C4CC4)CC3)c2)cc1`: the growth is 28.3% (inactive).

`COc1cc2nc(N3CCCC3)nc(Nc3ccccc3)c2cc1OC`: the growth is -84.5% (active).

Consider `COc1cccc(-c2nc3sccn3c2-c2ccnc(NCCNS(=O)(=O)c3ccccc3)c2)c1`, for which the growth was 47.5% (inactive). With `COc1cc(/C=C/C(=O)c2c(C)oc3nc[nH]c(=O)c23)cc(OC)c1OC`, the growth was 66.3% (inactive). With `C=C(C)[C@@H]1CC[C@]2(C(=O)OC)CC[C@]3(C)[C@H](CC[C@@H]4[C@@]5(C)C/C(=C/c6ccc(OC)cc6)C(=O)C(C)(C)[C@@H]5CC[C@]43C)[C@@H]12` the figure was 66.9% (inactive); with `O=S(=O)(Nc1ccc(I)cc1F)c1ccc(-c2cnc(C3CC3)o2)cc1`, 73% (inactive); with `COc1cc2nc(N3CCCC3)nc(NCCc3ccccc3)c2cc1OC`, 67.9% (inactive). With `COc1ccc(Nc2nc(SC)nc(-c3cccc([N+](=O)[O-])c3)c2C#N)cc1` the figure was 60% (inactive); with `COc1cc(CNc2oc(-c3ccccc3)c(-c3ccccc3)c2C#N)cc(CN2CCN(C)CC2)c1O`, 42.8% (inactive); with `COc1ccc(-c2nc3ccc(-c4nc5ccc(N6CCN(c7ccncc7)CC6)cc5[nH]4)cc3[nH]2)cc1OC`, 85.1% (inactive). For the compound `O=C1/C(=C/c2cn(-c3ccccc3)nc2-c2ccccc2)SC(=S)N1CCc1ccccc1`, the growth was 111% (inactive). Regarding `CCCN1CCN(c2ccc3nc(-c4ccc5nc(-c6ccc(OCC)cc6)[nH]c5c4)[nH]c3c2)CC1`, the growth was -31.3% (active).

As to `COc1cccc(-c2nc3sccn3c2-c2ccnc(NCCCNS(=O)(=O)c3cccc(F)c3)c2)c1`, the growth was 66.7% (inactive). For `Cn1c(=O)c2c(nc3n(-c4ccc(Cl)cc4Cl)c(Sc4nc(-c5ccccc5)c(C#N)c(=O)[nH]4)cn23)n(C)c1=O` the value was 59.1% (inactive); for `O=C(/C=C/c1ccccc1)c1ccc(O)c(CN2CCN(c3cc4c(cc3F)c(=O)c(C(=O)O)cn4C3CC3)CC2)c1`, 17.4% (inactive); for `C=CC(=O)Nc1cccc(-c2nc(SC)nc(Nc3ccccc3OC)c2C#N)c1`, 39.7% (inactive).

As to `COc1cccc(-c2nc3sccn3c2-c2ccnc(NCCNS(=O)(=O)c3ccc(F)cc3)c2)c1`, the growth is 42.2% (inactive). With `COc1cc2nc(N3CCCC3)nc(NCc3ccccc3)c2cc1OC` the figure was 35.7% (inactive); with `N#Cc1c(-c2ccc(Cl)cc2)nc(N/N=C/c2cccc(Br)c2)nc1N1CCOCC1`, 56.2% (inactive). For `CSc1nc(-c2cccc(NC(=O)CCl)c2)c(C#N)c(=O)n1C`, the growth was 63.9% (inactive). On to `C=CC(=O)Nc1cccc(-c2nc(SC)nc(NCCc3ccc(OC)c(OC)c3)c2C#N)c1`, for which the growth was 59.4% (inactive). Take `O=C(/C=C/c1cccc([N+](=O)[O-])c1)c1ccc(O)c(CN2CCN(c3cc4c(cc3F)c(=O)c(C(=O)O)cn4C3CC3)CC2)c1`: the growth is -12.4% (active).

Turning to `COc1cc(/C=C/C(=O)c2ccc(O)c(CN3CCN(c4cc5c(cc4F)c(=O)c(C(=O)O)cn5C4CC4)CC3)c2)cc(OC)c1OC`, the growth is 28.1% (inactive). As to `CC(C)(O)c1cn(CCCCN2C(=O)C(=O)c3ccccc32)nn1`, the growth is 104% (inactive). Take `COC(=O)[C@]12CCC(C)(C)C[C@H]1[C@H]1C(=O)C[C@@H]3[C@@]4(C)c5c([nH]c6ccccc6c5=O)C(C)(C)[C@@H]4CC[C@@]3(C)[C@]1(C)CC2`: the growth is 65.7% (inactive).

For `N=C(N)c1ccc(-c2ccc(-c3ccc4ccccc4c3)s2)s1`, the growth is -55.1% (active). For `C=CC(=O)Nc1cccc(-c2nc(SC)nc(NCCN3CCOCC3)c2C#N)c1` the value was 89.7% (inactive); for `COc1cc(C=Nc2oc(-c3ccccc3)c(-c3ccccc3)c2C#N)cc(CN2CCCCC2)c1O`, 104% (inactive). With `CC1=NN(c2nc(-c3ccc(Cl)cc3)c(C#N)c(N3CCOCC3)n2)C(=O)C1` the figure was 43.4% (inactive); with `COc1cccc(Nc2nc(SC)nc(-c3cccc([N+](=O)[O-])c3)c2C#N)c1`, 68.2% (inactive). On to `CSc1nc(NCCO)c(C#N)c(-c2cccc([N+](=O)[O-])c2)n1`, for which the growth is 104% (inactive). In the case of `Cn1c(O)c(N=NC(=O)c2cc(-c3ccccc3)on2)c2ccccc21`, the growth was 104% (inactive). `CSc1nc(Nc2cccc(NC(=O)/C(C#N)=C/c3c(Cl)cccc3Cl)c2)c(C#N)c(-c2cccc([N+](=O)[O-])c2)n1`: the growth was 68.3% (inactive).

In the case of `COc1ccc(-c2nc3ccc(-c4nc5ccc(N6CCN(c7ccccc7)CC6)cc5[nH]4)cc3[nH]2)cc1OC`, the growth was -37.1% (active). With `O=C(N=Nc1c(O)[nH]c2ccccc12)c1cc(-c2ccccc2)on1`, the growth is 118% (inactive). Regarding `O=C1CC(=NCC(=O)n2c(-c3ccccc3)nc3ccccc32)NN1`, the growth is 110% (inactive).
